Laboratory results as given in PubChem BioAssay AID624417 (National Center for Advancing Translational Sciences (NCATS), 2012).
The whole screen tested about 410,000 compounds, of which about 6,400 (1.6%) were called active. Entries that show only a call come without a potency. Not shown: some 20% with an inconclusive outcome. The call rests on the fitted dose curve; in most records, active means well fitted inhibition curve with a large enough effect; inconclusive means small, poorly fitted or top-dose-only effect; inactive means no such curve, though single readings can be large or run the other way. For the sample, actives were picked, then their nearest neighbours and some compounds at random.

What follows are molecules tested against Glucagon-like peptide 1 receptor (Homo sapiens) (UniProt P43220) (assay: qHTS of GLP-1 Receptor Inverse Agonists (Inhibition Mode)). Settings: HEK293 GLP-1R CRE-luciferase, luminescence, 24 h, GLP-1R form is constitutively active; series mostly up to 38.3 µM.
Chain of Glucagon-like peptide 1 receptor (Homo sapiens) (P43220 whole entry, looked up): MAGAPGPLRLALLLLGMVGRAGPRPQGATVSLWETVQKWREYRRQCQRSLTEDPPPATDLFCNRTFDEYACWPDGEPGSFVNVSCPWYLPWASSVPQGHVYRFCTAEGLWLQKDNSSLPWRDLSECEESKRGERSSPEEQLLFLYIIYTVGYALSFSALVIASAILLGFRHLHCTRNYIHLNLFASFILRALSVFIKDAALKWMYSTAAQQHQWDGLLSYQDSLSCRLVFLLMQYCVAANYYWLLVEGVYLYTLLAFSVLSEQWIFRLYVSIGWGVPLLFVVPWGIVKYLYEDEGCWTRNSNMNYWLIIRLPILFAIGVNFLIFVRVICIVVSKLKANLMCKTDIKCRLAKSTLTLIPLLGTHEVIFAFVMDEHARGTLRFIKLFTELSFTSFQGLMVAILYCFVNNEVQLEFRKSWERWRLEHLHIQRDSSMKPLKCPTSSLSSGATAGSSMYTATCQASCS
Text: The overall goal of this project was to develop a novel assay for discovering small molecule ligands for class B1 G protein-coupled receptors (GPCRs). Very few agonists (or inverse agonists in inhibition mode) with generally weak activity for this entire group of physiologically important receptors are known to date. To establish proof-of-principle that this critical bottleneck can be overcome with a suitable screening approach, our studies focused on the class B1 receptor for glucagon-like peptide-1 (GLP-1R), a potential therapeutic target for diabetes and neurodegenerative disease. The assay was developed using a cell-based functional readout. Toward this goal, stably transfected HEK293 cell clones were established that co-express (i) a cAMP-responsive luciferase reporter gene, and (ii) constitutively active GLP-1R that upon ligand interaction inhibit (inverse agonists) the luciferase activity. In addition, two control cell lines were developed: (i) one that express only the cAMP-responsive reporter gene to enable initial exclusion of GLP-1R independent effects of candidate probes; and (ii) one with the reported gene cloned with another constitutively active orphan receptor GPR119 to enable exclusion of GLP-1R independent inhibitor effects of candidate inverse agonists. To that end, this assay was optimized for 1536-well format and screened against the MLSMR. […] NIH Molecular Libraries Probe Production Network [MLPCN] NIH Chemical Genomics Center [NCGC] Grant: NS064851 PI Name: Martin Beinborn, Tufts Medical Center
Six ul of cell suspension (200 cells/uL in DMEM + 10% Nu serum + 1% pen-strep) is dispensed in a white solid 1536-well plate. The plates are incubated for 12 hours at 37 deg C at 5% CO2 followed by addition of 23 nL compounds. After 24 hr incubation at 37 deg C and 5% CO2, 3 uL of luciferase assay detection reagent is added. A luminescence read is obtained on the PerkinElmer Viewlux after 12 min incubation at room temperature.
Further: nearly all actives have a fitted effect of over 55% in size.
Potency means the concentration at half of the fitted maximal effect.

Structure (SMILES)	Potency
CC(=O)Nc1ccc(NC(=O)CSCc2cnn(-c3ccccc3)c2-n2cccc2)cc1	inactive
COc1ccc(C(O)C(O)(C(=O)OC(C)C)c2ccc(C)cc2)cc1 (stereo not drawn)	inactive
C=C(Br)Cn1c(CCCC)nc2ccccc21	2.82 µM (active)
COCCCn1c(C(=O)NC2CCCCC2)cc2c(=O)n3cccc(C)c3nc21	inactive
Cc1ccc(-c2nc3c(C)cc(Br)cn3c2Cc2ccccc2)cc1	inactive
O=C(O)C1CCCN1c1nc(Cl)ccc1[N+](=O)[O-] (stereo not drawn)	inactive
COc1ccc(CNC(=O)CN2C(=O)c3ccccc3S2(=O)=O)cc1	inactive
C[C@@H]1CN([C@@H](C)CO)C(=O)c2cc(NS(C)(=O)=O)ccc2O[C@@H](C)CCCCO[C@H]1CN(C)C(=O)Nc1ccc2c(c1)OCO2	inactive
CC1CCc2sc(C(=O)N/N=C/C3CCCCC3)cc2C1 (stereo not drawn)	inactive
Brc1ccc(Nc2c3c(nc4ncnn24)CCC3)cc1	inactive
O=C(NCCSCc1ccccc1)c1ccc(Cl)c(S(=O)(=O)N2CCOCC2)c1	11.2 µM (active)
CCCCCN(C(=O)NC(=O)Nc1ccccc1OC)S(C)(=O)=O	inactive
CCC(=O)c1ccc(OCC(=O)N(CC)CC2COc3ccccc3O2)cc1 (stereo not drawn)	inactive
COc1cc(CNC2CCCC2)c(Br)cc1OCc1ccccc1	3.16 µM (active)
CCOC(=O)c1cc2sccc2n1Cc1ccc(C#N)cc1	inactive
CC(C)(O)C1=C[N+](=O)CC=C1	inactive
CCNC(=O)C1(C)CCN(C(=O)c2ccccc2)C1 (stereo not drawn)	inactive
CN(Cc1ccc(C(F)(F)F)cc1)C(=O)[C@H]1O[C@@H](n2cnc3c(N)ncnc32)[C@H](O)[C@@H]1O	inactive
CCCCNC(=S)N/N=C1\CCCCc2ccccc21	11.2 µM (active)
COc1cccc(NC(=O)N(Cc2cn(C)c3ccccc23)C2CCCCCC2)c1	10 µM (active)
CCc1nc2ccc(C(=O)N(C)Cc3ccco3)cn2c1N(C)C(=O)Cc1ccccc1	inactive
COc1ccc(C2CC(c3ccc(C)cc3)Nc3ncnn32)cc1 (stereo not drawn)	inactive
O=C(C1=C[C@H](C2CC2)C[C@H](OCc2ccc(CO)cc2)O1)N1CCN(Cc2ccccc2)CC1	inactive
O=C1C(Sc2cccc(F)c2)=C[C@@]2(O)CC[C@@H](O)[C@]1(Sc1cccc(F)c1)[C@H]2O	inactive
COc1ccc(CN2C(=O)C(CC(=O)NCc3cccc4ccccc34)CC(C(=O)N3CCOCC3)=C2C)cc1 (stereo not drawn)	inactive

Structure (SMILES)	Potency
CCN(CC)CCNC(=O)c1ccc(NC(=O)c2cc(-c3ccncc3)nc3ccccc23)cc1	12.6 µM (active)
COc1ccc(S(=O)(=O)N(C)C[C@H]2OCc3cnnn3CCCC(=O)N([C@H](C)CO)C[C@H]2C)cc1	inactive
CC1(C(=O)Nc2cccc(Oc3ccccc3)c2)CCN1Cc1ccccc1Cl (stereo not drawn)	10 µM (active)
CC(C)(C)OC(=O)N1CCN(C(=O)c2[nH]c(C(F)(F)F)nc2-c2ccccc2)CC1	inactive
Cc1c(Cl)cccc1NC(=S)NCc1ccc2c(c1)OCO2	inactive
CCN(CC)C(=O)C1=C(C)N(Cc2ccc(OC)cc2)C(=O)C(CC(=O)NCc2ccco2)C1 (stereo not drawn)	inactive
C=CC(COCc1ccccc1)N(Cc1ccccc1)S(=O)(=O)c1ccccc1Br (stereo not drawn)	10 µM (active)
CN1CCN(c2ncc3c(n2)CC(c2ccccc2F)CC3=O)CC1 (stereo not drawn)	3.98 µM (active)
CCCCn1nnnc1C(c1cccc(OC)c1OC)N1CCN(C/C=C/c2ccccc2)CC1 (stereo not drawn)	inactive
Cn1c(NCc2cccnc2)nc2cc(-c3ccc(F)cc3)sc2c1=O	inactive
Cc1[nH]c2ccccc2c1C(=O)C(C)Sc1nnc(C2CC2)o1 (stereo not drawn)	inactive
Cc1ccc2cccc(NC(=O)c3ccc(OC(C)C)cc3)c2n1	inactive
Cc1ccc(CN(Cc2cccnc2)C(=S)Nc2cc(Cl)ccc2C)cc1	10 µM (active)
Cc1ccccc1CN1C(=O)c2ccccc2Sc2ccc(C(=O)NCCCN3CCOCC3)cc21	inactive
COc1ccc(-c2sc3ccccc3c2-c2ccc(OCCN3CCOCC3)cc2)cc1	inactive
COc1ccccc1N1CCC(N2CCN(CC(C)(C)C)C(CCO)C2)CC1 (stereo not drawn)	inactive
O=C(Nc1ccccc1-c1nc2ccccc2[nH]c1=O)c1cccs1	inactive
C[C@H](CO)N1C[C@H](C)[C@@H](CN(C)C(=O)c2cnccn2)Oc2ncc(Br)cc2C1=O	inactive
O=C1c2ccccc2C(c2nc3ccccc3[nH]2)N1c1ccccc1 (stereo not drawn)	inactive
CC=CCn1c(SCCCc2ccccc2)nc2c1c(=O)[nH]c(=O)n2C	inactive
Cc1cccnc1NC(=O)CSc1nnc(COc2ccc(C(C)C)cc2)n1C	inactive
N#Cc1nc(N)nc(N(c2ccccc2)c2ccccc2)n1	12.6 µM (active)
O=C(OCc1cn([C@H]2C[C@H](c3ccccc3)N(C(=O)c3cccs3)C[C@@H]2O)nn1)c1ccccc1	inactive
Cc1ccc([N+](=O)[O-])cc1S(=O)(=O)N1CCCN(C)CC1	inactive
CCc1cc(C(=O)N(CC)CC(=O)Nc2c(F)cccc2F)sc1C	inactive

Structure (SMILES)	Potency
CC1=C(C)CC(C(=O)NNC(=O)c2ccccc2O)C(C(=O)O)C1 (stereo not drawn)	inactive
CCN(CC(=O)Nc1cc(Cl)ccc1C)C(=O)CSCc1ccc(C)cc1	10 µM (active)
CCc1ccc([C@@H]2CC(=O)[C@@H]3CN(S(=O)(=O)c4ccc(C)cc4)[C@H](c4ccc(Cl)cc4)C[C@@H]3N2S(=O)(=O)c2ccc(C)cc2)cc1	inactive
Cc1cc(C(=O)NNC(=O)c2ccccc2O)c(C)o1	inactive
CC(=O)Nc1cccc(-c2cc3nc(NCc4cccnc4)n(C)c(=O)c3s2)c1	inactive
CCCNC(=O)c1cc(C2CCCN(C(=O)c3ccc4c(c3)CCO4)C2)on1 (stereo not drawn)	inactive
Cc1ccc(C)c(NC(=S)NNC(=O)c2csc(C)c2)c1	inactive
Cc1cccc(NC(=S)NCCc2ccc(Cl)cc2)c1C	5.62 µM (active)
CC1CCCCN1S(=O)(=O)c1ccc(S(=O)(=O)N(CC(=O)Nc2ccccc2)Cc2cccs2)cc1 (stereo not drawn)	11.2 µM (active)
Cc1c(C)n(Cc2ccc(Cl)cc2)c2ccc(C(=O)NCCCN3CCOCC3)cc12	1.12 µM (active)
O=[N+]([O-])c1ccc(CN2CC(N3CC=CC3)CS2(=O)=O)cc1 (stereo not drawn)	inactive
Cc1nc(N2CCC(C)CC2)c2c(C)c(C(=O)Nc3cc(F)ccc3C)sc2n1	10 µM (active)
CCOc1ccc(NC(=O)CCS(=O)(=O)c2cccc3nsnc23)cc1	inactive
Cc1ccc(C(=O)N2CCCC2)c(F)c1F	inactive
COc1ccc(NC(=O)CCCOc2ccc(C(C)=O)cc2)cc1S(=O)(=O)N1CCCCC1	inactive
CSCc1nnc(NC(=O)c2ccc(S(=O)(=O)N3CCCCC3C)cc2)o1 (stereo not drawn)	inactive
CN1CCN(C(=O)c2ccc(-c3cc4nc(NCc5cccnc5)n(C)c(=O)c4s3)cc2)CC1	inactive
COCCNc1ncnc2c1ncn2[C@H]1CN(CCN2CCOCC2)C[C@@H](CO)O1	inactive
O=C(C[C@H]1CC[C@H]2[C@@H](COC[C@H](O)CN2C(=O)c2ccccn2)O1)N1CCN(c2ccccc2)CC1	inactive
Nc1ncnc2c1ncn2[C@@H]1O[C@H](CNC(=O)[C@H](N)Cc2cccnc2)[C@@H](O)[C@H]1O	inactive
CCc1ccccc1NC(=S)N(CCN1CCCCCC1)Cc1ccco1	inactive
COc1cccc(-c2nc(CS(=O)(=O)CC(=O)NCCc3ccc(OC)c(OC)c3)c(C)o2)c1	inactive
Cc1cccc([C@@H]2[C@@H]3C(=O)N(Cc4ccccc4)C(=O)[C@@H]3[C@]3(Cc4ccc(Cl)cc4)C(=O)N(c4cccc(Cl)c4)C(=O)N23)c1	inactive
CCC(=O)N1Cc2cc(C(=O)NCc3cccc(F)c3)nc(-c3cccc(C4=CCCC4)c3)c2[C@H]1CCO	inactive
CCN(CC)CCCNC(=O)c1c(O)c2cc(F)cc3c2n(c1=O)C(C)CC3 (stereo not drawn)	7.94 µM (active)

Structure (SMILES)	Potency
CCn1c(C(O)c2cc(OC)ccc2OC)nc2ccccc21 (stereo not drawn)	inactive
COc1ccc(NC(=O)C2(C)Cc3c(-c4ccc(C(N)=O)cc4)ccnc3O2)cc1 (stereo not drawn)	inactive
Cc1ccc(Cl)cc1NC(=O)COC(=O)CC(C)(C)C	inactive
C[C@@H]1CN([C@@H](C)CO)C(=O)CCCn2nncc2CO[C@@H]1CN(C)S(=O)(=O)c1ccc(-c2ccccc2)cc1	inactive
Cc1nc2ccccn2c(=O)c1NC(=O)c1ccc(Br)o1	inactive
COC(=O)c1ccc(C(NC(=O)OCc2ccccc2)/C(F)=C/[C@@H](C)C(=O)O)cc1 (stereo partly drawn)	inactive
COc1ccc(-c2c(C#N)cnc(C)c2C)c(O)c1OC	inactive
COn1c(-c2ccc(Cl)cc2Cl)nc2ncccc21	inactive
CCCCc1ccc(S(=O)(=O)NC(=O)C2(C)CCN2C(=O)c2ccccc2)cc1 (stereo not drawn)	inactive
OC(c1ccc(Cl)c(F)c1)c1ncc(-c2ccccc2Cl)[nH]1 (stereo not drawn)	inactive
N#Cc1ccc(Oc2cc(C(F)(F)F)nc(-c3ccccn3)n2)cc1	inactive
COc1ccc(NC(=O)CN(C)C(=O)/C=C/c2cn(Cc3ccccc3)nc2-c2cccnc2)cc1	inactive
Cc1cccc(C(=O)N2CCN(S(=O)(=O)N3CCCCC3)CC2)c1	inactive
O=C(OCc1cc(=O)n2ccsc2n1)C1(c2ccc(Cl)cc2)CC1	inactive
CCc1cccc(C)c1NS(=O)(=O)c1cc(Br)cnc1N	10 µM (active)
CCOCCCNCc1cc(Br)ccc1OCC	inactive
CC(C)C[C@@H]1COc2cc(N3CCC[C@@H]3CO)ccc2S(=O)(=O)N1	inactive
COc1ccc(N2CCN(C(=O)CCc3nc(-c4ccc(C)cc4)no3)CC2)cc1	inactive
Cc1cccc(C)c1N1CCN(S(=O)(=O)N2CCOCC2)CC1	inactive
Cc1csc(NC(=O)c2ccc(C)s2)n1	inactive
COc1ccc(NC(=O)CN(C)C(=O)c2cc(C)oc2C)cc1	inactive
O=C(Nc1cccc2cccnc12)c1cccc2c(Br)cccc12	inactive
CS(=O)(=O)N1CCCCC1c1cc(C(=O)NCc2ccccc2)no1 (stereo not drawn)	inactive
